These results are taken from PubChem BioAssay (NCI).

Test systems include T-47D breast; BT-549 breast; MDA-MB-435 melanoma; SW-620 colon; MCF7 breast; HCT-116 colon; HCC-2998 colon; KM12 colon.
Common to all, as to assay: NCI-60 one-dose screen, 48 h (100 = growth as untreated, 0 = no growth, -100 = all killed)
Conditions in all cases: 10 µM unless noted

Compounds without any hit were thinned out: in the full panel of roughly 83,000, 20% have a hit.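 Results are percent growth after 48 hours of single-concentration exposure. 100 means growth as in untreated cells, lower positive values show inhibition; negative values down to -100 show cell death.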 A number with no mark means an inactive call. Calls of active or inactive are those of the source. Rule for the calls: active = growth percent below 10; inactive = the rest.

In the case of `Cc1[nH]n(C(=O)c2ccncc2)c(=O)c1N=Nc1ccc(F)c(Cl)c1`, the growth is 99.7% in the experiment on T-47D breast; 103% in the experiment with BT-549 breast; 112% in the experiment on MDA-MB-435 melanoma; 99.8% in the experiment on SW-620 colon; 92.1% in the experiment with MCF7 breast; 103% in the experiment with HCT-116 colon. Further, the growth in the experiment on HCC-2998 colon is 110%; with KM12 colon it was 105%.

For the compound `CC(=O)c1c[nH]c2ccc(-c3ccnc(Nc4ccc(NC(=O)C5CCCC5)c(CN5CCOCC5)c4)n3)cc12`, the growth with T-47D breast is -0.198% (active); with BT-549 breast, -7.17% (active); in the experiment on MDA-MB-435 melanoma it was -76% (active); with SW-620 colon it was 0.153% (active); in the experiment with MCF7 breast it was -38.1% (active); with HCT-116 colon, 0.944% (active). Besides, the growth with HCC-2998 colon is -31.4% (active); in the experiment on KM12 colon, -64.1% (active).

Take `Cc1cc(C(=O)Nc2ncnc3nc[nH]c23)no1`: the growth in the experiment with T-47D breast is 103%; with BT-549 breast it was 106%; in the experiment with MDA-MB-435 melanoma, 102%; in the experiment on SW-620 colon, 96.1%; with MCF7 breast it was 93.3%; in the experiment with HCT-116 colon, 105%. Also, the growth in the experiment on HCC-2998 colon was 104%; in the experiment with KM12 colon, 99.5%.

Turning to `CC(=O)[C@@H]1CC[C@]2(C(=O)n3ccnc3)CC[C@]3(C)[C@H](CC[C@@H]4[C@@]5(C)Cc6c([nH]c7ccccc67)C(C)(C)[C@@H]5CC[C@]43C)[C@@H]12`, the growth in the experiment on T-47D breast was 78%; with BT-549 breast, 99.1%; in the experiment on MDA-MB-435 melanoma, 101%; with SW-620 colon it was 90.8%; in the experiment with MCF7 breast it was 71.9%; with HCT-116 colon, 83.9%. In addition, the growth in the experiment on HCC-2998 colon was 109%; with KM12 colon, 84.2%.

As for `O=C1CCCCCCCCC(O)C(O)CCCC(c2cccs2)O1` (stereo not given), the growth with T-47D breast is 71.8%; in the experiment with BT-549 breast, 122%; with MDA-MB-435 melanoma, 99.3%; in the experiment on SW-620 colon, 103%; in the experiment on MCF7 breast, 95.9%; in the experiment with HCT-116 colon, 89.8%. Further, the values for the growth with HCC-2998 colon and in the experiment on KM12 colon were 118% and 100%, respectively.

As to `O=C(CCN1CCCC1)Nc1ccc2c(Nc3ccccc3)c3ccccc3nc2c1`, the growth is 18.6% in the experiment with T-47D breast; 41% with BT-549 breast; -93.5% (active) in the experiment with MDA-MB-435 melanoma; -27.9% (active) in the experiment with SW-620 colon; -13.5% (active) in the experiment on MCF7 breast; -45.4% (active) with HCT-116 colon. Moreover, the growth is -74.1% (active) with HCC-2998 colon and 16.1% with KM12 colon.

`COc1cc(C2CC(c3cccc(Nc4ccncc4)c3)=NN2C(C)=O)cc(OC)c1OC` (stereo not given): the growth in the experiment with T-47D breast is 85.2%; in the experiment on BT-549 breast, 103%; in the experiment with MDA-MB-435 melanoma it was 18.1%; with SW-620 colon, 87.8%; in the experiment with MCF7 breast, 72.6%; with HCT-116 colon, 71.2%. Moreover, the growth with HCC-2998 colon is 95.1%; with KM12 colon, 69.5%.

On to `CCCCCCCCOC(=O)c1ccc(O)c(OC)c1`, for which the growth with T-47D breast is 82.7%; in the experiment on BT-549 breast it was 102%; in the experiment with MDA-MB-435 melanoma, 106%; in the experiment with SW-620 colon, 109%; in the experiment with MCF7 breast it was 66.9%; with HCT-116 colon, 102%. In addition, the growth was 97.9% in the experiment with HCC-2998 colon and 102% in the experiment with KM12 colon.

As for `Cc1cccc(C)c1-c1cc(Cc2ccc(Cl)cc2)c(=O)[nH]n1`, the growth in the experiment with T-47D breast was 86.4%; in the experiment on BT-549 breast, 86.1%; with MDA-MB-435 melanoma it was 119%; with SW-620 colon, 104%; in the experiment with MCF7 breast, 97.2%; in the experiment with HCT-116 colon, 96.9%. Moreover, the growth in the experiment with HCC-2998 colon is 86.4%; in the experiment with KM12 colon, 103%.

For the compound `CCOC(=O)C1=C(C)NC(C)=C(C(=O)OCC)C1c1cc(Br)c(O)c(OC)c1`, the growth in the experiment on T-47D breast is 43.8%; in the experiment with BT-549 breast it was 15.3%; with MDA-MB-435 melanoma it was -33.7% (active); in the experiment with SW-620 colon it was 24.6%; with MCF7 breast it was 29.3%; with HCT-116 colon it was 24.5%. The values for the growth with HCC-2998 colon and in the experiment on KM12 colon were 63.6% and 23.6%, respectively.

On to `c1ccc(C2CC(c3cccc(Nc4ccncc4)c3)=NN2c2ccccc2)cc1` (stereo not given), for which the growth in the experiment with T-47D breast is 92.1%; in the experiment on BT-549 breast it was 92.7%; in the experiment with MDA-MB-435 melanoma it was 15.3%; in the experiment with SW-620 colon, -44.4% (active); in the experiment with MCF7 breast, 14.4%; with HCT-116 colon, -67.1% (active). In addition, the growth with HCC-2998 colon was 3.07% (active); in the experiment with KM12 colon it was 44.7%.

For `CCCC/C(=N\N=C(N)N)c1ccc(F)cc1`, the growth in the experiment on T-47D breast was 38.9%; in the experiment on BT-549 breast, 21.6%; in the experiment with MDA-MB-435 melanoma, -19.8% (active); with SW-620 colon, 23.8%; with MCF7 breast it was 13.1%; with HCT-116 colon, 21.1%. Also, the growth in the experiment with HCC-2998 colon was 37%; with KM12 colon it was 15.7%.

Consider `Cc1ccc(C2CC(c3cccc(Nc4ccncc4)c3)=NN2c2cc(Cl)cc(Cl)c2)cc1` (stereo not given), for which the growth was 80.3% in the experiment on T-47D breast; 101% with BT-549 breast; -63.2% (active) with MDA-MB-435 melanoma; -58% (active) in the experiment on SW-620 colon; -45.1% (active) in the experiment with MCF7 breast; -78.1% (active) in the experiment on HCT-116 colon. The growth with HCC-2998 colon is -77.7% (active); in the experiment on KM12 colon, -67.5% (active).

Take `O=C(CN1CCOCC1)Nc1ccc2ncnc(Nc3ccc(Oc4cccc(F)c4)c(Cl)c3)c2c1`: the growth with T-47D breast was 23.9%; in the experiment on BT-549 breast it was 86.2%; in the experiment with MDA-MB-435 melanoma, 85.4%; with SW-620 colon, 100%; in the experiment with MCF7 breast, 71.1%; in the experiment with HCT-116 colon it was 73.5%. In addition, the growth in the experiment with HCC-2998 colon was 101%; in the experiment on KM12 colon, 90.1%.

For the compound `Nc1cc(N)c2cccnc2c1O`, the growth in the experiment on T-47D breast was 93.4%; with BT-549 breast, 90.3%; in the experiment on MDA-MB-435 melanoma, -83.9% (active); in the experiment with SW-620 colon it was 60%; with MCF7 breast it was 46.3%; with HCT-116 colon, 51.7%. Also, the values for the growth in the experiment on HCC-2998 colon and in the experiment with KM12 colon were 77.1% and 81.6%, respectively.
